This passage reports AC50 and outcome results from PubChem BioAssay (EPA / NIEHS).

Where “and” joins values, the source holds several entries; their conditions need not be identical. Equal values may be shown once. A structure can be active in one record and inactive in another. Calls of active or inactive are those of the source. How the source made its calls: active means hit-call score of the fitted dose curve at least 0.9, where 1 is the maximum; inactive means score below 0.9.

The nature of test [1]: ATG_DR4_LXR_CIS: Attagene CIS-FACTORIAL HepG2 Assay for human Liver X Receptor (LXR), DR4 submotif (AID 2282929). To be noted: HepG2 Attagene DR4 cis-reporter, mRNA transcription; AC50: actives raise or lower the signal unless noted; outcome: actives raise or lower the signal unless noted. The procedure, abridged: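 After transient transfection with multiplexed cis-promoter reporter units, HepG2 cells received test chemicals for 24 h. Reporter mRNA induction, detected by fluorescence after RT-PCR and capillary electrophoresis, was scored relative to DMSO.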

Test [2] deals with Aryl hydrocarbon receptor (Homo sapiens) (UniProt P35869). The experiment in a line: ATG_Ahr_CIS: Attagene CIS-FACTORIAL HepG2 Assay for human Aryl Hydrocarbon Receptor (Ahr) (AID 2282930). To be noted: HepG2 AhR cis-factorial reporter transcription; actives raise or lower the signal. The method, boiled down: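 Endogenous factor activity is tracked through cis-promoter reporter units transfected into HepG2 cells. Transcript levels at 24 h are read by fluorescent RT-PCR and capillary electrophoresis, with activity in either direction scored relative to DMSO.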

A short description of test [3]: ATG_AP_1_CIS: Attagene CIS-FACTORIAL HepG2 Assay for human Activator Protein 1 (AP-1) (AID 2282931). To be noted: HepG2 Attagene cis-factorial AP-1 reporter mRNA; actives raise or lower the signal. The procedure, abridged:
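After 24 h incubation with test chemical, RNA from transfected HepG2 cells was reverse-transcribed, amplified, fluorescently labelled and digested before capillary electrophoresis. Reporters were driven by cis-regulatory promoters; activity fitted bidirectionally versus DMSO.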

Test [4] can be described thus: ATG_AP_2_CIS: Attagene CIS-FACTORIAL HepG2 Assay for human Activator Protein 2 (AP-2) (AID 2282932). To be noted: HepG2 AP-2 cis-reporter, Attagene transcription factor profiling; AC50: actives raise or lower the signal unless noted; outcome: actives raise or lower the signal unless noted. The method, boiled down:
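Read-out: fluorescent reporter mRNA via RT-PCR and capillary electrophoresis, 24 h post-dose in transiently transfected HepG2. Endogenous factors drive cis-promoter reporters; gain or loss of signal fitted bidirectionally against DMSO.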

The nature of test [5]: ATG_BRE_CIS: Attagene CIS-FACTORIAL HepG2 Assay for human Bone Morphogenetic Protein (BMP) Response Element (BRE) (AID 2282933). To be noted: HepG2 BMP response element reporter, Attagene transcription factor profiling; actives raise or lower the signal. The procedure, abridged:
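Multiplexed cis-reporter assay, HepG2, 24 h exposure. mRNA from reporter units quantified via RT-PCR/CE; DMSO baseline; bidirectional curve fit.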

Test [6] addresses Transcription factor E2F1 (Homo sapiens) (UniProt Q01094). Briefly: ATG_E2F_CIS: Attagene CIS-FACTORIAL HepG2 Assay for human E2F Transcription Factor 1 (AID 2282935). To be noted: HepG2 Attagene cis-reporter, E2F reporter RNA transcripts; actives raise or lower the signal. The procedure, abridged:
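Transient MRTU transfection of HepG2; 24 h compound exposure; RNA → oligo(dT) RT → PCR → FAM label → HpaI cut → CE fluorescence. Gain/loss of signal fit against DMSO.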

Test [7] is described as follows: ATG_E_Box_CIS: Attagene CIS-FACTORIAL HepG2 Assay for human Enhancer Box (E-box) (AID 2282936). To be noted: HepG2 E-box cis-reporter transcription, actives raise or lower the signal. The procedure, abridged:
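Transiently transfected HepG2, endogenous TF-driven reporters, 24 h dosing. Readout: RT-PCR plus capillary electrophoresis of fluorescent reporter fragments. Gain or loss of signal fitted bidirectionally against DMSO baseline.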

Test [8] is described as follows: ATG_M_61_CIS: Attagene CIS-FACTORIAL HepG2 Assay for M61 Transcription Factor (Internal Marker) (AID 2282937). To be noted: HepG2 Attagene CIS-FACTORIAL M61 internal marker reporter; actives raise or lower the signal. The method, boiled down:
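Using transiently transfected HepG2 liver cells, reporter transcript levels were assessed 24 h post-dosing by RT-PCR and capillary electrophoresis. Changes in either direction were fitted relative to DMSO controls.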

Test [9] can be described thus: ATG_EGR_CIS: Attagene CIS-FACTORIAL HepG2 Assay for human Early Growth Response 1 (EGR1) (AID 2282938). To be noted: HepG2 Attagene CIS-FACTORIAL EGR reporter mRNA; actives raise or lower the signal. The method, boiled down:
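Fluorescent capillary-electrophoresis signal of reporter cDNA fragments serves as read-out. HepG2 cells bear transiently transfected cis-promoter reporter units and are exposed 24 h; gain- or loss-of-signal is fitted against DMSO.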

Test [10] can be described thus: ATG_M_19_CIS: Attagene CIS-FACTORIAL HepG2 Assay for M19 Transcription Factor (Internal Marker) (AID 2282939). To be noted: HepG2 Attagene CIS-FACTORIAL M19 internal marker reporter; actives raise or lower the signal. The method, boiled down:
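Signals come from fluorescence of labelled reporter-specific PCR fragments resolved by capillary electrophoresis, following 24 h treatment of HepG2 cells transfected with cis-promoter reporter units; activity was fitted in both directions relative to DMSO.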

The nature of test [11]: ATG_Ets_CIS: Attagene CIS-FACTORIAL HepG2 Assay for human Erythroblast Transformation Specific (ETS) (AID 2282941). To be noted: HepG2 ETS cis-reporter transcription; AC50: actives raise or lower the signal unless noted; outcome: actives raise or lower the signal unless noted. The procedure, abridged: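 Bidirectional fit versus DMSO of reporter mRNA signal, detected by RT-PCR and capillary electrophoresis in HepG2 cells transiently transfected with cis-element reporters and dosed 24 h.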

Test [12] concerns the target Hepatocyte nuclear factor 3-beta (Homo sapiens) (UniProt Q9Y261). Briefly: ATG_FoxA2_CIS: Attagene CIS-FACTORIAL HepG2 Assay for human Forkhead box A2 (FOXA2) (AID 2282942). To be noted: HepG2 cis-reporter transcription factor activity, 24 h; actives raise or lower the signal. The procedure, abridged: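 Fluorescence signal of reporter cDNA fragments, separated by capillary electrophoresis, reflects endogenous transcription factor activity in transfected HepG2 after 24 h. Both increases and decreases fitted against DMSO.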

Test [13] is described as follows: ATG_FoxO_CIS: Attagene CIS-FACTORIAL HepG2 Assay for human Forkhead box O (FoxO) (AID 2282943). To be noted: HepG2 Attagene cis-reporter, FoxO element, mRNA; actives raise or lower the signal. The method, boiled down: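 Transfected HepG2 reporter cells exposed to test chemical for 24 h; reporter RNA measured by reverse transcription, PCR and fluorescent capillary electrophoresis; curves fitted for increases and decreases against DMSO.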

Test [14] in a line: ATG_GATA_CIS: Attagene CIS-FACTORIAL HepG2 Assay for human GATA Binding Protein (AID 2282944). To be noted: HepG2 GATA cis-element reporter, Attagene multiplex mRNA; actives raise or lower the signal. The procedure, abridged:
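After transfecting HepG2 cells with multiple cis-regulated reporter units, chemicals are dosed for 24 h; isolated RNA undergoes RT-PCR and fluorescent labeling before capillary electrophoresis, with activity expressed against DMSO.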

Test [15] in a line: ATG_GLI_CIS: Attagene CIS-FACTORIAL HepG2 Assay for human Zinc Finger Protein GLI1 (AID 2282945). To be noted: HepG2, Attagene cis-factorial reporter mRNA, GLI element; actives raise or lower the signal. The method, boiled down:
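Transiently transfected HepG2 cells report endogenous transcription factor activity via cis-element-driven reporter units. After 24 h compound exposure, reporter mRNA was measured by RT-PCR with capillary electrophoresis; bidirectional fitting against DMSO baseline.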

Test [16] addresses Bile acid receptor (Homo sapiens) (UniProt Q96RI1). Briefly: ATG_IR1_CIS: Attagene CIS-FACTORIAL HepG2 Assay for human Nuclear Receptor Subfamily 1 Group H Member 4 (NR1H4), IR1 submotif (AID 2282946). To be noted: IR1 reporter transcription, actives raise or lower the signal. The method, boiled down: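 Fluorescence of capillary-separated, HpaI-digested RT-PCR reporter products gave IR1-element mRNA induction in HepG2 cells 24 h after dosing. Endogenous transcription factors drove the cis-regulated reporters; activity was fitted bidirectionally against DMSO.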

Test [17] in a line: ATG_GRE_CIS: Attagene CIS-FACTORIAL HepG2 Assay for human Glucocorticoid Response Elements (GRE) (AID 2282947). To be noted: HepG2 GRE cis-reporter, Attagene multiplex mRNA; AC50: actives raise or lower the signal unless noted; outcome: actives raise or lower the signal unless noted. The procedure, abridged: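 Read-out: fluorescent reporter-transcript fragments separated by capillary electrophoresis after RT-PCR. Transiently transfected HepG2 cells carrying cis-element-driven reporter units were dosed for 24 h; gain or loss of signal fitted against DMSO control.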

Test [18] can be described thus: ATG_ISRE_CIS: Attagene CIS-FACTORIAL HepG2 Assay for human Interferon Regulatory Factor 1 (IRF1) binding to an Interferon-Stimulated Response Element (ISRE) (AID 2282948). To be noted: HepG2 ISRE cis-reporter (Attagene), mRNA transcription readout; actives raise or lower the signal. The method, boiled down:
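Uses HepG2 liver cells transfected with cis-regulated reporters and measures mRNA 24 h post-dosing through RT-PCR, primer-extension labelling and capillary electrophoresis, with DMSO as negative control.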

The target in test [19] is Retinoic acid receptor alpha (Homo sapiens) (UniProt P10276). Briefly: ATG_DR5_RAR_CIS: Attagene CIS-FACTORIAL HepG2 Assay for human Retinoic Acid Receptor Alpha (RARE), DR5 submotif (AID 2282934). To be noted: HepG2 Attagene cis-factorial RARE DR5 reporter, mRNA; actives raise or lower the signal. The method, boiled down:
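After 24 h of chemical exposure, transiently transfected HepG2 cells were lysed for total RNA; the DR5-regulated reporter transcript was quantified via RT-PCR and capillary electrophoresis, with activity fitted bidirectionally against DMSO.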

Test [20] can be described thus: ATG_ERE_CIS: Attagene CIS-FACTORIAL HepG2 Assay for Estrogen Response Element (ERE) (AID 2282940). To be noted: HepG2 ERE cis-reporter, Attagene RNA transcript; actives raise or lower the signal. The procedure, abridged: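 Fluorescence of capillary-separated, FAM-labelled reporter cDNA fragments indicates reporter mRNA levels in HepG2 cells exposed to chemicals for 24 h. Transient transfection with cis-regulated units; data fitted in both directions against DMSO.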

Transcription factor E2F1 (Homo sapiens), sequence (Q01094 whole entry, looked up): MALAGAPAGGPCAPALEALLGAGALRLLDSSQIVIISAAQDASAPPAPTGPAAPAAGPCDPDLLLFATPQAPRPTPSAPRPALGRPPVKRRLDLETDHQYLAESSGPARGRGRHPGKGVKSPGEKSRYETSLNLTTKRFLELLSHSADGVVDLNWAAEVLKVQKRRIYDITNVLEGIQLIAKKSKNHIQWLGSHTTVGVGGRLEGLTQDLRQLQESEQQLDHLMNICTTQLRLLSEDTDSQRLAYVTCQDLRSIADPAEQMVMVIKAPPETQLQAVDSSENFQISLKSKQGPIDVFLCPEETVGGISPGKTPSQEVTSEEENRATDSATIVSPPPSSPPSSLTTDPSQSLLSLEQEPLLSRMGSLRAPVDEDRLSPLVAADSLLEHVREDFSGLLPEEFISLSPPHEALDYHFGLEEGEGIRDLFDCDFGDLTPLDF
Hepatocyte nuclear factor 3-beta (Homo sapiens), sequence (Q9Y261 whole entry, looked up, the tested form may be a part): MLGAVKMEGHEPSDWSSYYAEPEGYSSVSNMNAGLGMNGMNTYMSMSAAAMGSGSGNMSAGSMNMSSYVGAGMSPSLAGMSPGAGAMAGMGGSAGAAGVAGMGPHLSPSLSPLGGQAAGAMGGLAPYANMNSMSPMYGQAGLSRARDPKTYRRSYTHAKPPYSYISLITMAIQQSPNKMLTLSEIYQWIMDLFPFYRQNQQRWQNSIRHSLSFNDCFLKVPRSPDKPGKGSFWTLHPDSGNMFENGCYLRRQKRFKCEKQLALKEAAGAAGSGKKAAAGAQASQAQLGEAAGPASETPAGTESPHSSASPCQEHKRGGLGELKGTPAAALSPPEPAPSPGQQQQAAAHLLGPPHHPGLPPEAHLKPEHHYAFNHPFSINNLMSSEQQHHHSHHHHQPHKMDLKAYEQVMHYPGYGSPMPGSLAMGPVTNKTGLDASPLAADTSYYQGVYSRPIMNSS
Bile acid receptor (Homo sapiens), sequence (Q96RI1 whole entry, looked up): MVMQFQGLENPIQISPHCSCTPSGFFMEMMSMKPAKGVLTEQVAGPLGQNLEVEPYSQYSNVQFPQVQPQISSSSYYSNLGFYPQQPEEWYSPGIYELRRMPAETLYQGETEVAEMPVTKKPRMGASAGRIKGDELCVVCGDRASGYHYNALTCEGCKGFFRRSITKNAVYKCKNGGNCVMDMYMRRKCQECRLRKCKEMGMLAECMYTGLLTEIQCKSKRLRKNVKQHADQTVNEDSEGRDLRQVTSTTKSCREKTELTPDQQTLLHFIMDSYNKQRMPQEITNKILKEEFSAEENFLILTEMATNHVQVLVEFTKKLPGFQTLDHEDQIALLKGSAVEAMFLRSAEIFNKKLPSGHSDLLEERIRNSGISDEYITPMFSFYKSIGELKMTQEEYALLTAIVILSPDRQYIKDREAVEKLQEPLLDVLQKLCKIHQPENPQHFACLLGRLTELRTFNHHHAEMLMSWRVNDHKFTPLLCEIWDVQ
Aryl hydrocarbon receptor (Homo sapiens), sequence (P35869 whole entry, looked up): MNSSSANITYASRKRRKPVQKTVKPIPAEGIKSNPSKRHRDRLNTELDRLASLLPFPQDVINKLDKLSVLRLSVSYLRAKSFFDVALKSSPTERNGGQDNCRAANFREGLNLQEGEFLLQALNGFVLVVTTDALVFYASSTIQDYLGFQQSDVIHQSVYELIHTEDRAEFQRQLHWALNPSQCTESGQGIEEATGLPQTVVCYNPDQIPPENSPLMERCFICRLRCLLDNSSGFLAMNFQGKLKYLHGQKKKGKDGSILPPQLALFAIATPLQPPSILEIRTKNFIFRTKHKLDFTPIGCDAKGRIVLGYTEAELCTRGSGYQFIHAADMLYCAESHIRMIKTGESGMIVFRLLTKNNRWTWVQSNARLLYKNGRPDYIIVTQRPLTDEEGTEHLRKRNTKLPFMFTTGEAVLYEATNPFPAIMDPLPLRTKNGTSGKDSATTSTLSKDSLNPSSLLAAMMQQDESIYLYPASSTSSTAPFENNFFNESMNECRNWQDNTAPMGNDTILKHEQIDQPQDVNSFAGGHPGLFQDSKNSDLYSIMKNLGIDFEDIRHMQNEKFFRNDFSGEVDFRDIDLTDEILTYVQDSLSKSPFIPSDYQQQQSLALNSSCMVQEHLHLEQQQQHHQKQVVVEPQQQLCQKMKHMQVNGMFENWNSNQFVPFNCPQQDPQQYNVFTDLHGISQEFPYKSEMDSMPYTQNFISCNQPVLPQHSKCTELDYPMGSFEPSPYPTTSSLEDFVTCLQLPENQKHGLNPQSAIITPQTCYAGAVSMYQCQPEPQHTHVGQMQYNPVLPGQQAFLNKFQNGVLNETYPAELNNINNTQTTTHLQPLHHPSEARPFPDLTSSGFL
Retinoic acid receptor alpha (Homo sapiens), sequence (P10276 whole entry, looked up): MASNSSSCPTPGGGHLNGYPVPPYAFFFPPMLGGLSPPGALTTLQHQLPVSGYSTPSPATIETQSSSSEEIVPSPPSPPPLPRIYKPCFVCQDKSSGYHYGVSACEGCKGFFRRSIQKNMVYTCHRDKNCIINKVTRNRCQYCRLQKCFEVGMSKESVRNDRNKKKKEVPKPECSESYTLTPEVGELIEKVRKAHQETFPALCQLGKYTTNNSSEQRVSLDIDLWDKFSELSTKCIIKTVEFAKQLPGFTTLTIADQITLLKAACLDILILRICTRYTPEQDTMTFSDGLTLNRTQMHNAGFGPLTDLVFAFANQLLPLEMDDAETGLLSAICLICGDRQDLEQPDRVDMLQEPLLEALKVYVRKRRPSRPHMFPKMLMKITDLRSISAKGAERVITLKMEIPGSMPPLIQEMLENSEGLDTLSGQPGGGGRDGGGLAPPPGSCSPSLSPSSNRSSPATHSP

Regarding `CN(C)c1ccc(C(=C2C=CC(=[N+](C)C)C=C2)c2ccccc2)cc1`, the half-maximal activity concentration (AC50) (commonly the concentration giving half of the maximal activity seen) in test [1] was 2.07 µM (active) and 1.26 µM (active); in test [3], 472 nM (active); in test [4] it was 2.72 µM (active); in test [7] it was 3.63 µM (active) and 1.85 µM (active); in test [9], 1.46 µM (active) and 1.85 µM (active); in test [11] it was 10.1 µM (active). Moreover, the AC50 in test [12] is 1.51 µM (active); in [15], 1.42 µM (active) and 1.85 µM (active); in test [16] it was 1.28 µM (active); in [18], 1.34 µM (active) and 1.85 µM (active). Besides, the compound was called inactive in test [2], in test [3], in [4], in test [5], in [6] and in test [8]. The compound was classed as inactive in test [10], in test [11], in test [12], in test [13], in test [14] and in test [16]. In addition, the outcome in test [17] was inactive.

For `CC(C)(C)c1ccc(O)c(O)c1`, the half-maximal activity concentration (AC50) in [1] is 40.8 µM (active); in test [2], 20 µM (active); in test [5], 47.3 µM (active); in [9], 48.7 µM (active) [middle of 4 runs]; in [16], 45 µM (active) and 59 µM (active) and 37.3 µM (active). Besides, the compound was classed as inactive in [1], in test [2], in [4], in [5], in test [19] and in test [6]. In addition, the outcome in test [7], in test [8], in test [9], in test [11], in test [13] and in test [14] was inactive. Further, the compound was called inactive in [15], in [16], in [17] and in test [18].

Turning to `CCCCCCCCCCCC[N+](C)(C)CCCCCCCCCCCC`, the call in test [1], in [2], in test [3], in [5], in test [19] and in [6] was inactive. Moreover, the outcome in test [7], in [8], in test [9], in [10], in [20] and in test [12] was inactive. The compound was classed as inactive in test [13], in [14], in [15], in test [16] and in test [17]. In addition, the AC50 is 168 µM (active) in [4], 36.3 µM (active) in test [11] and 100 µM (active) in [18].

With `O=C1OC2(c3ccccc31)c1cc(I)c(O)c(I)c1Oc1c2cc(I)c(O)c1I`, the compound was classed as inactive in [1], in test [3], in [4], in test [5], in test [6] and in [8]. The call in test [9], in test [10], in test [11], in test [12], in [13] and in [14] was inactive. The compound was classed as inactive in test [15] and in test [18]. Besides, the half-maximal activity concentration (AC50) was 15.4 µM (active) and 27.3 µM (active) and 27.9 µM (active) in test [2]; 88.1 µM (active) and 82.7 µM (active) in test [5]; 36.1 µM (active) and 29.8 µM (active) in [9]; 29.9 µM (active) in [12].

For the compound `CCCCCCCCCCCC(=O)O`, the AC50 was 167 µM (active) in test [1]; 117 µM (active) and 60 µM (active) in test [3]; 146 µM (active) in test [18]. Moreover, the result in [1], in test [2], in test [4], in test [5], in test [6] and in test [7] was inactive. Also, the outcome in test [8], in [9], in test [10], in test [11], in [12] and in [13] was inactive. In addition, the compound was called inactive in test [14], in [15] and in test [18].
